Sm TGR inh: qHTS Assay for the Inhibitors of Schistosoma Mansoni Peroxiredoxins | purified TGR, DTNB reduction, TNB absorbance 405 nm | Potency, µM (doses to about 114 µM), for inactives: at the highest dose activity change, negative = inhibition, actives largely listed as inhibitors | hit rate 3% among 360,000; note: potency is the fitted concentration of half-maximal effect; nearly all actives have a fitted effect of over 60% in size
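TGR 20 nM + NADPH 100 uM (dispensed conc.), cpd preinc 15 min RT; start with NADPH (500 uM addition) then DTNB (15 mM addition). Kinetic TNB absorbance, 405 nm filter. Four-parameter Hill fit across titration.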
HCMV antiviral: qHTS Assay for inhibitors of the human cytomegalovirus (HCMV); HFF cells, HCMV-luciferase reporter, 72 h; stronger effect = lower value; activity change, negative = inhibition, % at 57.5 µM; AID 1259415, 2018; hit rate 4.5% among 410,000; in the data active = activity change below about -60%; inconclusive = no clear call, values can overlap the other calls; inactive = above about -39%
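Luciferase read-out from HCMV-luciferase-infected HFFs (MOI 1 PFU/cell) 72 h post infection at 37C; compounds added after 16 h cell attachment; activity normalized between buffer-only basal and Salinomycin (10uM) inhibitor controls.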
TbPYK inhibitor: qHTS of Trypanosoma Brucei Inhibitors | TbPYK enzyme, Kinase-Glo Plus ATP luminescence, 45 min | hit rate 0.12% among 410,000 | AID 624173, 2012 | Potency, µM (doses to about 76.8 µM), without a hit: top-dose activity, negative = inhibition, hits mostly inhibitors | pyruvate kinase (Trypanosoma brucei), Q57TT1; note: potency is the fitted concentration of half-maximal effect; nearly all actives have a fitted effect of over 50% in size
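Screened from lowest to highest concentration, compounds were pinned into TbPYK/substrate mixtures, and ADP (130 uM final) was added. Plates sat at room temperature for 45 min prior to Kinase-Glo Plus detection by luminescence.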
FBPA Giardia inh: qHTS Assay for Inhibitors of Fructose-1,6-bisphosphate Aldolase from Giardia Lamblia. purified Giardia FBPA. Potency, µM (top dose mostly 59.6 µM), inactives show at the highest dose activity, negative = inhibition, hits mostly inhibitors. hit rate 0.71% among 290,000. AID 2451, 2010; note: potency is the fitted concentration of half-maximal effect; nearly all actives have a fitted effect of over 55% in size
Target sequence (A8B2U2 whole entry, looked up): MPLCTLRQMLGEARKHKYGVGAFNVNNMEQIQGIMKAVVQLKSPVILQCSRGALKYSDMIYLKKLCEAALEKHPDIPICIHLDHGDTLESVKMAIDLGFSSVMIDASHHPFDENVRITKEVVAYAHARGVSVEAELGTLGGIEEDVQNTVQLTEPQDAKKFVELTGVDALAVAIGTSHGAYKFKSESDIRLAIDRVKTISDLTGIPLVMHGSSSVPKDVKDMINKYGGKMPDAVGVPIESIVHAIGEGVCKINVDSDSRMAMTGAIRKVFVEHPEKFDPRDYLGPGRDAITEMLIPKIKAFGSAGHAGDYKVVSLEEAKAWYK
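40 nM FBPA preincubated 10 min at RT with compound (up to 57.5 uM final), then substrate plus GAPDH/TPI/NAD/arsenate coupling and diaphorase/resazurin added. Fluorescence read after 20 min at RT, 525/598 nm.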
RE007 growth inh: qHTS Assay for Inhibitors of the HIV-1 protein Vpr | S. pombe RE007 Vpr strain, BacTiter-Glo ATP luminescence, 24 h | Potency, µM (doses to about 92.2 µM), for the others: at the highest dose activity change, negative = less growth, actives largely listed as inhibitors | hit rate 0.21% among 360,000 | AID 651644, 2012; active = well fitted falling curve with a large enough effect; inconclusive = small, poorly fitted or top-dose-only effect; inactive = no such curve, though single readings can be large or run the other way; note: potency is the fitted concentration of half-maximal effect; nearly all actives have a fitted effect of over 50% in size
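Fission yeast strain RE007, carrying one chromosomally integrated HIV-1 vpr copy, was seeded at OD 0.01 in PMG+AL medium with 23 nL pinned compound. After 24 h at 30 °C and 99% humidity, viability was read by BacTiter-Glo luminescence.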
FMDV inh: High Throughput Screening for Foot and Mouth Disease Virus Antivirals | hit rate 1.2% among 410,000 | FMDV antiviral cell-based qHTS | Potency, µM (top dose mostly 57.9 µM), without a hit: at the highest dose activity change, negative = inhibition, hits mostly inhibitors; calls by dose curve; tested in HEK293T cells; note: read-out not given here; potency is the fitted concentration of half-maximal effect; nearly all actives have a fitted effect of over 45% in size
* hit, by the source's call; [ ] = another dose, or the depositor's remark. Most compounds without a hit are left out; they make up all but 7.7% or so of the library. Unless noted, calls come from the whole dose curve; as a rule, active = well fitted curve in the direction sought with a large enough effect; inconclusive = small, poorly fitted or top-dose-only effect, or another doubt; inactive = no such curve, though single readings can be large; an effect the other way counts as inactive or inconclusive. % is set by controls: 0 for no effect and ±100 for the full control effect.

For CCCNC(=O)c1ccc2nc(-c3ccccc3)c(-c3ccccc3)nc2c1 the results were Sm TGR inh -12%, HCMV antiviral 30, TbPYK inhibitor 3%, FBPA Giardia inh -3%, RE007 growth inh 3% and FMDV inh -20%.
`Cc1nc2n(c(=O)c1CCN1CCC(c3noc4cc(F)ccc34)CC1)CCC[C@@H]2O` gave TbPYK inhibitor -5%.
`COc1ccc(C)cc1S(=O)(=O)NCC(c1cccs1)S(=O)(=O)c1ccc(C)cc1` (stereo not given) gave Sm TGR inh inconclusive, HCMV antiviral inconclusive, TbPYK inhibitor -5% and FMDV inh 26%.
For COc1cccc(C(=O)Nc2ccc3c(cc2=O)[C@@H](NC(C)=O)CCc2cc(OC)c(OC)c(OC)c2-3)c1 the results were Sm TGR inh 0%, TbPYK inhibitor 6%, FBPA Giardia inh -8%, RE007 growth inh 14% and FMDV inh inconclusive.
`CCOc1ccc(NC(=O)CN2C(=O)COc3ccc(S(=O)(=O)Nc4ccccc4)cc32)cc1` gave Sm TGR inh 1%, HCMV antiviral 11, TbPYK inhibitor -21% and FMDV inh 17%.
`COc1ccccc1NC(=O)Nc1ccc(F)c(F)c1` gave Sm TGR inh 8%, HCMV antiviral -102*, TbPYK inhibitor -3%, FBPA Giardia inh -23%, RE007 growth inh -19% and FMDV inh 9%.
CC(=O)c1cccc(NCc2ccccc2-c2nnc(-c3ccccc3)o2)c1 was read as Sm TGR inh -7%, HCMV antiviral 96, TbPYK inhibitor 2% and FMDV inh 23%.
`CC(NC(=O)Nc1ccc(Cl)cc1)c1ccccc1` (stereo not given) gave Sm TGR inh -22%, HCMV antiviral -24, TbPYK inhibitor 4%, FBPA Giardia inh 5%, RE007 growth inh 3% and FMDV inh -3%.
For COc1ccc(C2CC(=O)N(Cc3cccc(F)c3)c3ccccc3S2)cc1 (stereo not given) the results were Sm TGR inh 7%, HCMV antiviral -39, TbPYK inhibitor -10% and FMDV inh inconclusive.
Cc1ccc(NC(=O)/C(=C/c2cccc([N+](=O)[O-])c2)NC(=O)C2CCCCC2)c(C)c1 was read as Sm TGR inh 8%, HCMV antiviral -96*, TbPYK inhibitor 3% and RE007 growth inh -4%.
COc1ccc(NC(=O)c2oc3ccc(S(=O)(=O)N4CCC5(CC4)OCCO5)cc3c2C)cc1 was read as Sm TGR inh 1%, HCMV antiviral -17, TbPYK inhibitor -7%, FBPA Giardia inh -2%, RE007 growth inh 14% and FMDV inh 13µM*.
Screening O=C(c1cccc(F)c1)N1CCC2(CCCN(c3ccccc3)C2)CC1 returned TbPYK inhibitor 0%, FBPA Giardia inh -1% and FMDV inh 3%.
`CC(=O)N(C[C@@H](O)CO)c1c(I)c(C(=O)NC[C@@H](O)CO)c(I)c(C(=O)NC[C@@H](O)CO)c1I` gave FBPA Giardia inh -1%[21.7 µM].
c1ccc(CNc2ncnc3ccc(-c4cccnc4)cc23)cc1 was read as FBPA Giardia inh -6% and FMDV inh inconclusive.
`CCSc1cc(C2C(C#N)=C(N)OC(C)=C2C(=O)OC)c(C)o1` (stereo not given) gave Sm TGR inh 25µM*, HCMV antiviral -3, TbPYK inhibitor -7%, FBPA Giardia inh inconclusive, RE007 growth inh inconclusive and FMDV inh 0%.
For Cc1ccc(S(=O)(=O)N/N=C\c2ccc(C)o2)cc1 the results were Sm TGR inh 35µM*, HCMV antiviral 13, TbPYK inhibitor 6%, FBPA Giardia inh 0% and RE007 growth inh -4%.
Screening O=C1c2ccccc2/C(=C\c2ccc(O[C@@H]3CCCCO3)cc2)N1c1ccccc1 returned HCMV antiviral -32.
O=C(Nc1ccc(F)cc1Cl)C1CCN(c2ncnc3c2nc2n3CCCCC2)CC1 was read as Sm TGR inh 4%, HCMV antiviral 4, TbPYK inhibitor 0% and FMDV inh -17%.
For COc1cccc(CNCCc2ccc3c(c2)OCO3)c1OC the results were Sm TGR inh 40µM*, HCMV antiviral -22, TbPYK inhibitor 8%, FBPA Giardia inh -25%, RE007 growth inh -14% and FMDV inh 2%.
Screening CC(C)CC1NC(=S)N(Cc2ccccc2)C1=O (stereo not given) returned Sm TGR inh 7%, HCMV antiviral -100*, TbPYK inhibitor -3%, FBPA Giardia inh 10%, RE007 growth inh -1% and FMDV inh 11%.
For COc1ccccc1N1CCN(c2ncnc3c2nc2n3CCCC2)CC1 the results were Sm TGR inh 3%, HCMV antiviral -25, TbPYK inhibitor -1% and FMDV inh inconclusive.
Screening O=C(O)CC(NC(=O)C1c2ccccc2Oc2ccccc21)c1ccc(Cl)cc1 (stereo not given) returned Sm TGR inh -1%, HCMV antiviral -88*, TbPYK inhibitor -3%, FBPA Giardia inh 27%, RE007 growth inh 9% and FMDV inh -17%.
For Cc1nnc(SCC(=O)N/N=C/c2cn(-c3ccccc3)nc2-c2ccccc2)n1-c1ccccc1 the results were Sm TGR inh 18%, HCMV antiviral 3, TbPYK inhibitor 1%, FBPA Giardia inh 12%, RE007 growth inh -8% and FMDV inh 28µM*.
Cc1nc2cccnc2n1-c1cccc(C(=O)N2CCN(c3cccc(Cl)c3)CC2)c1 was read as Sm TGR inh 9%, HCMV antiviral 0, TbPYK inhibitor 12%[15.4 µM] and FMDV inh 25µM*.
CCCCC#CC1C=CC(Oc2cc(OC)c(OC)c(OC)c2)C(CO)O1 (stereo not given) was read as FBPA Giardia inh 3%[12.9 µM].
For COCCN1C(=O)Cc2c1nc(N)c1c(N)nc(N3CCN(c4ccc(F)cc4)CC3)c(C#N)c21 the results were Sm TGR inh -6%, HCMV antiviral inconclusive, TbPYK inhibitor -10%, FBPA Giardia inh -29%, RE007 growth inh 15% and FMDV inh -15%.
Screening S=C(c1c[nH]c2ccc(Br)cc12)N1CCOCC1 returned Sm TGR inh 15%, HCMV antiviral -72*, TbPYK inhibitor -12%, FBPA Giardia inh -13%, RE007 growth inh 15% and FMDV inh 0%.
Screening Cc1cc(C)c(Nc2cc(S(=O)(=O)O)c(N)c3c2C(=O)c2ccccc2C3=O)c(C)c1 returned Sm TGR inh -7%, HCMV antiviral 3, TbPYK inhibitor inconclusive, FBPA Giardia inh -5% and FMDV inh 8.9µM*.
